Source: PubChem
RGS4 inh – Inhibitors of Regulator of G Protein Signaling (RGS) 4: qHTS; Potency, µM (titrated, usually from 114 µM), without a hit: at the top dose activity change, negative = inhibition, hits mostly inhibitors; Transcreener GDP fluorescence polarization, RGS4-accelerated GTP hydrolysis; 0.039% of 390,000 active; Regulator of G-protein signaling 4 (Homo sapiens), P49798; AID 504845, 2011; note: % is set by controls: 0 for no effect and ±100 for the full control effect; nearly all actives have a fitted effect of over 75% in size
Target sequence (P49798 whole entry, looked up): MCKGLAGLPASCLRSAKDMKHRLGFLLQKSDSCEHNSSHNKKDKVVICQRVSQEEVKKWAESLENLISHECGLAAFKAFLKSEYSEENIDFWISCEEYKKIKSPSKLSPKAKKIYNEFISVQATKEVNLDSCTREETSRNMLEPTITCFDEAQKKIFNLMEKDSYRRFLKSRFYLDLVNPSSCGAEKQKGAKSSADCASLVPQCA
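MLSMR compounds (23 nl, pin-transferred) preincubated 10 min at room temperature with a 500nM (2x) first reagent, then RGS4 at 900nM (2x) plus Transcreener GDP mix added; fluorescence polarization (620/688 nm) read before and after 90 min at 30 °C.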
EPAC1 antag – qHTS for Antagonist of cAMP-regulated guanine nucleotide exchange factor 3 (EPAC1): primary screen; Rap guanine nucleotide exchange factor 3 (Homo sapiens), O95398; EPAC1 GEF assay, Rap1b-BODIPY-GDP exchange fluorescence; Potency, µM (highest dose often 115 µM), for the others: at the top dose activity change, negative = inhibition, most hits filed as inhibitors; 0.14% of 360,000 active;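 note: plate controls were vehicle for no effect and positive control for full effect; nearly all actives have a fitted effect of over 50% in size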
EPAC2 agonist – qHTS for Agonist of cAMP-regulated guanine nucleotide exchange factor 4 (EPAC2): primary screen | Potency, µM (titrated, usually from 154 µM), for inactives: at the highest dose activation, actives largely listed as activators | 0.079% of 360,000 active | Rap guanine nucleotide exchange factor 4 (Homo sapiens), Q8WZA2 | EPAC2 activation, biochemical qHTS; response scale: 100% = 6.5 mM cAMP response; note: nearly all actives have a fitted effect of over 50% in size
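Fluorescence exchange assay: 100 nM EPAC2 with 250 nM RAP1B-BODIPY-GDP and 50 uM GDP; compounds tested as a concentration-titration series (qHTS). Loss of Rap1-bound BODIPY-GDP fluorescence read at 480/540 nm; data normalized to 6.5 mM cAMP.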
EPAC2 antagonist – qHTS for Antagonist of cAMP-regulated guanine nucleotide exchange factor 2 (EPAC2): primary screen; Rap guanine nucleotide exchange factor 4 (Homo sapiens), Q8WZA2; EPAC2 GEF exchange of Rap1B-BODIPY-GDP, fluorescence; Potency, µM (highest dose often 114 µM), for the others: at the highest dose activity, negative = inhibition, hits mostly inhibitors; 0.18% of 360,000 active; note: % is set by controls: 0 for no effect and ±100 for the full control effect; nearly all actives have a fitted effect of over 45% in size
EPAC1 agonist – qHTS for Agonist of cAMP-regulated guanine nucleotide exchange factor 3 (EPAC1): primary screen; Rap guanine nucleotide exchange factor 3 (Homo sapiens), O95398; EPAC1 agonist qHTS, biochemical assay; response scale: 100% = response to 6.5 mM cAMP; Potency, µM (top dose mostly 154 µM), without a hit: top-dose activation, most hits filed as activators; 0.073% of 360,000 active; note: nearly all actives have a fitted effect of over 60% in size
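Nucleotide exchange by EPAC1 (100 nM) on Rap1B–BODIPY-GDP (250 nM) in the presence of 50 uM GDP is tracked fluorescently at 480/540 nm over 30 min. Signals are normalized to a 6.5 mM cAMP control.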
ERG Ets-DNA blk – qHTS for Small Molecule Inhibitors of the ERG Ets/DNA interaction; fluorescence polarization, His-ERG Ets domain / labelled DNA; AID 624246, 2012; Potency, µM (doses to about 76.9 µM), for the others: at the top dose FP activity, negative = inhibition, most hits filed as inhibitors; Transcriptional regulator ERG (Homo sapiens), P11308; 0.028% of 370,000 active; active = well fitted inhibition curve with a large enough effect in the polarisation, with a control signal flat; inconclusive = small, poorly fitted or top-dose-only effect, or effect the other way, or a change in a side signal; inactive = no such curve, though single readings can be large or run the other way; the % refers to the polarisation;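 note: polarization taken with two DNA probes labelled with fluorescein and Texas red; % of control where 0% means no effect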
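His-tagged ERG Ets domain (1 uM in the protein solution; 300mM KCl, 50mM Tris-HCl, 1mM EDTA, 1mM DTT, pH 7.5) received compound, then a probe mix of 5 nM fluorescein-DNA and 100nM Texas-615-DNA. Fluorescence polarization was read for both dyes.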
An asterisk follows results filed as active; i = inactive; ? = inconclusive; · = not tested or not shown; + = active, no number; ! = a repeat was not active. A selection: hits, their analogues and other compounds. The true share with any hit is near 0.4%. Unless noted, calls come from the whole dose curve; as a rule, active = well fitted curve in the direction sought with a large enough effect; inconclusive = small, poorly fitted or top-dose-only effect, or another doubt; inactive = no such curve, though single readings can be large; an effect the other way counts as inactive or inconclusive. Potency is the fitted concentration of half-maximal effect.

SMILES	RGS4 inh	EPAC1 antag	EPAC2 agonist	EPAC2 antagonist	EPAC1 agonist	ERG Ets-DNA blk
O=C(O)C1OC(O)C(O)C(O)C1O (stereo not given)	i	·	·	·	·	·
O=C(CSc1nc2c(sc3ccccc32)c(=O)n1CCCN1CCOCC1)NCC1CCCO1 (stereo not given)	19%	-9%	6%	2%	4%	1%
COc1cccc(N2CCN(C(=O)Cn3cnc4onc(-c5ccc(F)cc5)c4c3=O)CC2)c1	21%	·	·	·	·	0%
Cc1ccc(S(=O)(=O)/N=C2/NC(=O)/C(=C\c3cc(Br)cc(Br)c3O)S2)cc1	?	?	0%	79µM*	-2%	120%
CCCn1c(O)c(N=Nc2ccc3ccccc3n2)c2ccccc21	-29%	1%	89µM*	68%	-5%	-1%
Nc1ccc(-c2c3ccc(=O)cc-3oc3cc(O)ccc23)cc1C(=O)O	-3%	i	100µM*	i	100µM*	?
COc1ccccc1OCCOc1ccc(/C=C2\C(=N)N3N=C(S(C)(=O)=O)SC3=NC2=O)cc1	?	?	-5%	-21%	4%	4%
Cc1ccc(N2CC(NC(=O)c3ccc(Br)o3)CC2=O)cc1C (stereo not given)	22%	·	·	·	·	8%
CC(=O)c1cc(C#N)c(N(C)Cc2ccccc2)nc1C	8%	-28%	14%	50µM*	13%	-1%
COc1ccc(OC)c(-c2csc(NC(=O)COC(=O)C3CCC3)n2)c1	-7%	-3%	16%	-11%	22%	7%
COC(CNC(=O)c1cccnc1)OC	-1%	0%	2%	28%	-6%	-7%
CCN(CC)c1ccc2cc(C(C)=O)c(=O)oc2c1	-45%	66%	?	71%	?	1%
CCCCCC(=O)Cc1cc(O)cc2c1C(=O)Oc1cc(O)c(C(=O)O)c(CCCCC)c1O2	-20%	40µM*	-9%	16µM*	-10%	-12%
